Several values for one entry are separate records, joined by “and”; a condition that tells them apart may be missing. Equal values may be shown once. The campaign covered roughly 5,500 compounds. About 2,000 (36%) were called active. Inconclusive results (about 18%) are left out. No stated cut-off is given here; in the data, active means normalized growth mostly below about 0.91 (no sharp cut-off); inconclusive means no clear call, values can overlap the other calls; inactive means mostly above about 0.92. The list shows a part of the results.
Test: chemical genetic growth profiling, strain panel (AID 1159580);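 further: tested at 20 µM; growth read once vehicle control cultures reached saturation at 30 °C; 1 = growth at the plate median or of vehicle wells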
Conditions: growth OD

Measured: normalized growth

CCCCNc1cc(C(=O)O)cc(S(N)(=O)=O)c1Oc1ccccc1
inactive: S. cerevisiae deletion strains, locus YKL009W, strain mrt4, stronger effect = lower value 0.979 | S. cerevisiae deletion strains, locus YKL068W, stronger effect = lower value 0.986 | S. cerevisiae deletion strains, locus YKL085W, strain MDH1 (second series), stronger effect = lower value 0.989 | S. cerevisiae deletion strains, locus YKL085W, strain MDH1, stronger effect = lower value 0.989 | S. cerevisiae deletion strains, locus YKL160W, strain elf1, stronger effect = lower value 0.995 | S. cerevisiae deletion strains, locus YKL190W, strain CNB1, stronger effect = lower value 0.994 | S. cerevisiae deletion strains, locus YKR001C, strain vps1, stronger effect = lower value 0.983 | S. cerevisiae deletion strains, locus YKR026C, strain gcn3, stronger effect = lower value 1.01 | S. cerevisiae deletion strains, locus YKR091W, strain srl3, stronger effect = lower value 1 | S. cerevisiae deletion strains, locus YLL001W, strain dnm1, stronger effect = lower value 1 | S. cerevisiae deletion strains, locus YLL026W, stronger effect = lower value 0.992 | S. cerevisiae deletion strains, locus YLL041C, strain sdh2, stronger effect = lower value 0.991 | S. cerevisiae deletion strains, locus YLR027C, strain aat2, stronger effect = lower value 1.01 | S. cerevisiae deletion strains, locus YLR039C, strain RIC1, stronger effect = lower value 1.01 | S. cerevisiae deletion strains, locus YLR058C, strain SHM2, stronger effect = lower value 0.988 | S. cerevisiae deletion strains, locus YLR102C, strain apc9, stronger effect = lower value 0.984 | S. cerevisiae deletion strains, locus YLR113W, strain HOG1, stronger effect = lower value 1.04 | S. cerevisiae deletion strains, locus YLR221C, strain rsa3, stronger effect = lower value 1 | S. cerevisiae deletion strains, locus YLR258W, strain gsy2, stronger effect = lower value 0.995 | S. cerevisiae deletion strains, locus YLR262C, strain YPT6 (second series), stronger effect = lower value 1.02 | S. cerevisiae deletion strains, locus YLR262C, strain YPT6, stronger effect = lower value 1.02 | S. cerevisiae deletion strains, locus YLR268W, strain sec22, stronger effect = lower value 0.965 | S. cerevisiae deletion strains, locus YLR320W, strain mms22, stronger effect = lower value 0.976 | S. cerevisiae deletion strains, locus YLR330W, strain CHS5, stronger effect = lower value 0.995 | S. cerevisiae deletion strains, locus YLR342W, strain FKS1 (second series), stronger effect = lower value 0.975 | S. cerevisiae deletion strains, locus YLR342W, strain FKS1, stronger effect = lower value 0.976 | S. cerevisiae deletion strains, locus YLR357W, strain rsc2, stronger effect = lower value 0.977 | S. cerevisiae deletion strains, locus YLR370C, strain arc18, stronger effect = lower value 1.01 | S. cerevisiae deletion strains, locus YLR371W, strain rom2, stronger effect = lower value 0.984 | S. cerevisiae deletion strains, locus YLR384C, strain iki3, stronger effect = lower value 1.02 | S. cerevisiae deletion strains, locus YLR418C, strain cdc73, stronger effect = lower value 0.959 | S. cerevisiae deletion strains, locus YML016C, strain PPZ1, stronger effect = lower value 0.991 | S. cerevisiae deletion strains, locus YML032C, strain rad52, stronger effect = lower value 0.99 | S. cerevisiae deletion strains, locus YML120C, strain ndi1, stronger effect = lower value 0.994 | S. cerevisiae deletion strains, locus YML124C, strain tub3, stronger effect = lower value 0.974 | S. cerevisiae deletion strains, locus YMR058W, strain fet3, stronger effect = lower value 1.06 | S. cerevisiae deletion strains, locus YMR078C, strain ctf18, stronger effect = lower value 0.978 | S. cerevisiae deletion strains, locus YMR125W, strain sto1, stronger effect = lower value 1.01 | S. cerevisiae deletion strains, locus YMR129W, stronger effect = lower value 1.02 | S. cerevisiae deletion strains, locus YMR205C, strain PFK2, stronger effect = lower value 0.989 | S. cerevisiae deletion strains, locus YMR223W, strain ubp8, stronger effect = lower value 0.972 | S. cerevisiae deletion strains, locus YMR231W, strain pep5, stronger effect = lower value 1.01 | S. cerevisiae deletion strains, locus YMR263W, strain SAP30, stronger effect = lower value 0.997 | S. cerevisiae deletion strains, locus YMR307W, strain GAS1, stronger effect = lower value 0.957 | S. cerevisiae deletion strains, locus YNL067W, strain RPL9B, stronger effect = lower value 1.02 | S. cerevisiae deletion strains, locus YNL071W, strain lat1, stronger effect = lower value 1.02 | S. cerevisiae deletion strains, locus YNL128W, strain TEP1, stronger effect = lower value 0.981 | S. cerevisiae deletion strains, locus YNL153C, strain GIM3, stronger effect = lower value 1.05 and 1.02 | S. cerevisiae deletion strains, locus YNL175C, strain NOP13, stronger effect = lower value 1 | S. cerevisiae deletion strains, locus YNL183C, strain NPR1, stronger effect = lower value 0.967 | S. cerevisiae deletion strains, locus YNL197C, strain WHI3, stronger effect = lower value 1.04 | S. cerevisiae deletion strains, locus YNL209W, strain ssb2, stronger effect = lower value 1.01 | S. cerevisiae deletion strains, locus YNL224C, strain SQS1, stronger effect = lower value 0.999 | S. cerevisiae deletion strains, locus YNL233W, strain BNI4, stronger effect = lower value 1.01 | S. cerevisiae deletion strains, locus YNL248C, strain rpa49, stronger effect = lower value 0.987 | S. cerevisiae deletion strains, locus YNL250W, strain rad50, stronger effect = lower value 0.946 | S. cerevisiae deletion strains, locus YNL271C, strain bni1, stronger effect = lower value 0.967 | S. cerevisiae deletion strains, locus YNL298W, strain CLA4, stronger effect = lower value 0.969 | S. cerevisiae deletion strains, locus YNL307C, strain MCK1, stronger effect = lower value 0.975 | S. cerevisiae deletion strains, locus YNL322C, strain KRE1 (second series), stronger effect = lower value 0.982 | S. cerevisiae deletion strains, locus YNR049C, strain mso1, stronger effect = lower value 1 | S. cerevisiae deletion strains, locus YNR052C, strain pop2, stronger effect = lower value 0.977 | S. cerevisiae deletion strains, locus YOL006C, strain TOP1, stronger effect = lower value 1 | S. cerevisiae deletion strains, locus YOL012C, strain htz1 0.812 | S. cerevisiae deletion strains, locus YOL147C, strain pex11, stronger effect = lower value 0.977 | S. cerevisiae deletion strains, locus YOR001W, strain rrp6, stronger effect = lower value 1.01 | S. cerevisiae deletion strains, locus YOR061W, strain CKA2, stronger effect = lower value 0.99 | S. cerevisiae deletion strains, locus YOR069W, strain VPS5, stronger effect = lower value 0.986 | S. cerevisiae deletion strains, locus YOR070C, strain gyp1, stronger effect = lower value 0.998 | S. cerevisiae deletion strains, locus YOR080W, strain dia2, stronger effect = lower value 1.01 | S. cerevisiae deletion strains, locus YOR083W, strain WHI5 (second series), stronger effect = lower value 1.03 | S. cerevisiae deletion strains, locus YOR083W, strain WHI5, stronger effect = lower value 0.951 | S. cerevisiae deletion strains, locus YOR106W, strain vam3, stronger effect = lower value 1.03 | S. cerevisiae deletion strains, locus YOR136W, strain idh2, stronger effect = lower value 0.992 | S. cerevisiae deletion strains, locus YOR144C, strain elg1, stronger effect = lower value 0.982 | S. cerevisiae deletion strains, locus YOR184W, strain ser1, stronger effect = lower value 0.973 | S. cerevisiae deletion strains, locus YOR231W, strain MKK1, stronger effect = lower value 1.07 | S. cerevisiae deletion strains, locus YOR265W, strain rbl2, stronger effect = lower value 1 | S. cerevisiae deletion strains, locus YOR270C, strain vph1, stronger effect = lower value 1.05 | S. cerevisiae deletion strains, locus YOR290C, strain snf2, stronger effect = lower value 1 | S. cerevisiae deletion strains, locus YOR316C, strain cot1, stronger effect = lower value 0.986 | S. cerevisiae deletion strains, locus YPL051W, strain arl3, stronger effect = lower value 0.997 | S. cerevisiae deletion strains, locus YPL055C, strain LGE1, stronger effect = lower value 1.01 | S. cerevisiae deletion strains, locus YPL078C, strain atp4, stronger effect = lower value 1 | S. cerevisiae deletion strains, locus YPL106C, strain sse1, stronger effect = lower value 0.962 | S. cerevisiae deletion strains, locus YPL240C, strain hsp82, stronger effect = lower value 1 | S. cerevisiae deletion strains, locus YPL241C, strain CIN2, stronger effect = lower value 0.985 | S. cerevisiae deletion strains, locus YPL256C, strain CLN2, stronger effect = lower value 1.06 | S. cerevisiae deletion strains, locus YPR119W, strain clb2, stronger effect = lower value 0.983 | S. cerevisiae deletion strains, locus YPR141C, strain kar3, stronger effect = lower value 0.967 | S. cerevisiae deletion strains, locus YPR163C, strain tif3, stronger effect = lower value 0.983 | S. cerevisiae deletion strains, locus YPR167C, strain met16, stronger effect = lower value 0.986 | S. cerevisiae deletion strains, strain wtn01, stronger effect = lower value 0.958 | S. cerevisiae strains, strain wild type, stronger effect = lower value 0.999
